According to the supplement of paper PMC10515830:
Counter-ions that a name gives are not always drawn.

These compounds were tested on Danio rerio larvae (5 dpf) (assay: difference in activity during first hour vs DMSO (percentage points); higher = more activity than DMSO). Details: 10 µM; exposure time 6 h.
Outline: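 Library compounds were tested at 10 µM final in 100 µL egg water on wild-type 5 dpf zebrafish larvae in 96-well plates for 6 h, with 48 larvae per compound. After 3 h, plates at 28.5 ℃ were imaged every 6 s during a 3-h run of moving lines and 100 ms, 400Hz tones. Behaviours were quantified by Z-LaP Tracker and reported as the compound mean less the vehicle control mean, in percentage points.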

| Structure (SMILES) | difference in activity during first hour |
| --- | --- |
| COc1c(C)c2c(c(O)c1C/C=C(\C)CCC(=O)O)C(=O)OC2 [Mycophenolic Acid] | -1.66 |
| CCCc1nc(C(C)(C)O)c(C(=O)OCc2oc(=O)oc2C)n1Cc1ccc(-c2ccccc2-c2nnn[nH]2)cc1 [Olmesartan Medoxomil] | 0.837 |
| Cc1ccc(N(CC2=NCCN2)c2cccc(O)c2)cc1 [Phentolamine (mesylate)] | 20 |
| CNCCCC12CCC(c3ccccc31)c1ccccc12 [Maprotiline (hydrochloride)] | -7.95 |
| CC=CC(=O)N(CC)c1ccccc1C [Crotamiton] | -3.58 |
| CCCCN1C[C@H](O)[C@@H](O)[C@H](O)[C@H]1CO [N-Butyldeoxynojirimycin (hydrochloride)] | 16.1 |
| CCCCC(C)(O)C/C=C/[C@H]1[C@H](O)CC(=O)[C@@H]1CCCCCCC(=O)OC (mixture of isomers) [Misoprostol] | -2.79 |
| CCCCc1ncc(/C=C(\Cc2cccs2)C(=O)O)n1Cc1ccc(C(=O)O)cc1 [Eprosartan (mesylate)] | -8.19 |
| CC(=O)OCC(=O)[C@@]12OC3(CCCC3)O[C@@H]1C[C@H]1[C@@H]3CCC4=CC(=O)C=C[C@]4(C)[C@@]3(F)[C@@H](O)C[C@@]12C [Amcinonide] | -7.56 |
| CN1C(=O)CC(C)(c2ccccc2)C1=O (centres undefined) [Methsuximide] | 7.45 |
| CC[C@H](Nc1ncnc2[nH]cnc12)c1nc2cccc(F)c2c(=O)n1-c1ccccc1 | -0.052 |
| CN(C)CCCN1c2ccccc2Sc2ccc(Cl)cc21 [Chlorpromazine (hydrochloride)] | 13.4 |
| Clc1ccc2c(c1)C(N1CCNCC1)=Nc1ccccc1O2 [Amoxapine] | 35.7 |
| C=C1CC[C@H](O)C/C1=C/C=C1\CCC[C@]2(C)[C@@H]([C@H](C)/C=C/[C@H](C)C(C)C)CC[C@@H]12 [Vitamin D2] | 3.16 |
| Cc1cc2nc3c(=O)[nH]c(=O)nc-3n(C[C@H](O)[C@H](O)[C@H](O)COP(=O)(O)O)c2cc1C [Riboflavin 5'-monophosphate (sodium salt hydrate)] | 13.4 |
| CNS(=O)(=O)CCc1ccc2[nH]cc(C3CCN(C)CC3)c2c1 [Naratriptan (hydrochloride)] | -1.59 |
| Cc1ccc(/C(=C\CN2CCCC2)c2cccc(/C=C/C(=O)O)n2)cc1 [Acrivastine] | 0.462 |
| COC(=O)C1=C(C)NC(C)=C(C(=O)OCCN(C)Cc2ccccc2)C1c1cccc([N+](=O)[O-])c1 (centres undefined) [Nicardipine (hydrochloride)] | 14.3 |
| C[C@H](CS)C(=O)N1CCC[C@H]1C(=O)O [Captopril] | -5.55 |
| NCCNCCNCCN [Trientine (hydrochloride)] | 13 |
| COc1ccc2c(O[C@@H]3C[C@H]4C(=O)N[C@]5(C(=O)NS(=O)(=O)C6CC6)C[C@H]5/C=C\CCCCN(C)C(=O)[C@@H]4C3)cc(-c3nc(C(C)C)cs3)nc2c1C [Simeprevir (sodium salt)] | 25.2 |
| C[C@H](N[C@@H](CCc1ccccc1)C(=O)O)C(=O)N1CCC[C@H]1C(=O)O [Enalaprilat (hydrate)] | 9.36 |
| Cc1nnc(SCC2=C(C(=O)O)N3C(=O)[C@@H](NC(=O)Cn4cnnn4)[C@H]3SC2)s1 [Cefazolin (sodium salt)] | 7.43 |
| O=C(O)C1(C(=O)O)CCC1.[NH2-].[NH2-].[Pt+2] [Carboplatin] | -11.9 |
| C[N+](C)(C)CCOC(N)=O [Carbamoylcholine (chloride)] | -0.038 |
| C[C@]12CCC(=O)C=C1CC[C@@H]1[C@@H]2[C@@H](O)C[C@@]2(C)[C@H]1CC[C@]2(O)C(=O)CO [Hydrocortisone] | 14.7 |
| COC(=O)N[C@H](C(=O)N1CCC[C@H]1c1ncc(-c2ccc(-c3ccc(-c4cnc([C@@H]5CCCN5C(=O)[C@@H](NC(=O)OC)C(C)C)[nH]4)cc3)cc2)[nH]1)C(C)C [Daclatasvir] | -4.26 |
| CC(C)(C)NC(=O)[C@H]1CC[C@H]2[C@@H]3CC[C@H]4NC(=O)C=C[C@]4(C)[C@H]3CC[C@]12C [Finasteride] | 10.8 |
| CO[C@H]1C[C@@H]2CC[C@@H](C)[C@@](O)(O2)C(=O)C(=O)N2CCCC[C@H]2C(=O)O[C@H]([C@H](C)C[C@@H]2CC[C@@H](OCCO)[C@H](OC)C2)CC(=O)[C@H](C)/C=C(\C)[C@@H](O)[C@@H](OC)C(=O)[C@H](C)C[C@H](C)/C=C/C=C/C=C/1C [Everolimus] | 1.4 |
